These results are taken from the supplement of paper PMC8728848.

Only a selection was taken, and the strongest signals are over-represented in it overall.

What all share (assay): glycan array binding signal (z-score within array); higher = stronger binding
Holding throughout (conditions): glycan notation: IUPAC condensed, linker removed

The target in one test is Gal6S(b1-4)Glc. An outline of the steps:
(§1)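 The Consortium for Functional Glycomics database supplied 3228 glycan arrays, of which those lacking an available protein sequence were dropped. The binding signal, a within-array Z-score, was averaged across arrays of the same protein sequence and across linkers. Negative scores can be read as non-binding.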

The target of another test is GlcNAc(b1-3)Gal(b1-4)Glc. In a few lines:
as §1

The target of test [1] is GlcNAc(b1-3)Gal(b1-4)GlcNAc(b1-3)Gal(b1-4)GlcNAc(b1-2)[GlcNAc(b1-3)Gal(b1-4)GlcNAc(b1-3)Gal(b1-4)GlcNAc(b1-6)]Man(a1-6)[GlcNAc(b1-3)Gal(b1-4)GlcNAc(b1-3)Gal(b1-4)GlcNAc(b1-2)Man(a1-3)]Man(b1-4)GlcNAc(b1-4)[Fuc(a1-6)]GlcNAc. In a few lines:
as §1

Test [2] addresses GlcNAc(b1-3)Gal(b1-4)GlcNAc(b1-3)Gal(b1-4)GlcNAc(b1-3)Gal(b1-4)GlcNAc(b1-2)[GlcNAc(b1-3)Gal(b1-4)GlcNAc(b1-3)Gal(b1-4)GlcNAc(b1-3)Gal(b1-4)GlcNAc(b1-6)]Man(a1-6)[GlcNAc(b1-3)Gal(b1-4)GlcNAc(b1-3)Gal(b1-4)GlcNAc(b1-3)Gal(b1-4)GlcNAc(b1-2)Man(a1-3)]Man(b1-4)GlcNAc(b1-4)[Fuc(a1-6)]GlcNAc. In a few lines: as §1
In test [3] the target is GlcNAc(b1-3)Gal(b1-4)GlcNAc(b1-3)Gal(b1-4)GlcNAc(b1-3)Gal(b1-4)GlcNAc(b1-3)Gal(b1-4)GlcNAc(b1-2)[GlcNAc(b1-3)Gal(b1-4)GlcNAc(b1-3)Gal(b1-4)GlcNAc(b1-3)Gal(b1-4)GlcNAc(b1-3)Gal(b1-4)GlcNAc(b1-6)]Man(a1-6)[GlcNAc(b1-3)Gal(b1-4)GlcNAc(b1-3)Gal(b1-4)GlcNAc(b1-3)Gal(b1-4)GlcNAc(b1-3)Gal(b1-4)GlcNAc(b1-2)Man(a1-3)]Man(b1-4)GlcNAc(b1-4)[Fuc(a1-6)]GlcNAc. In a few lines:
as §1

For the next test, the target named is GlcNAc(b1-3)GalNAc. An outline of the steps: as §1
The target of test [4] is GlcNAc(b1-3)[GlcNAc(b1-6)]Gal(b1-4)GlcNAc. An outline of the steps: as §1
Test [5] addresses Man(a1-2)Man(a1-3)[Man(a1-2)Man(a1-6)]Man. In a few lines:
as §1

The target in test [6] is Man(a1-3)[Man(a1-6)]Man(b1-4)GlcNAc(b1-4)[Fuc(a1-6)]GlcNAc. An outline of the steps:
as §1

Test [7] addresses Neu5Ac(a2-3)Gal(b1-3)GlcNAc(b1-2)Man(a1-3)[GlcNAc(b1-4)][Neu5Ac(a2-3)Gal(b1-3)GlcNAc(b1-2)Man(a1-6)]Man(b1-4)GlcNAc(b1-4)GlcNAc. In a few lines:
as §1

Test [8] deals with Neu5Ac(a2-3)Gal(b1-4)GlcNAc. An outline of the steps:
as §1

Test [9] deals with Neu5Ac(a2-3)Gal(b1-4)GlcNAc(b1-2)Man(a1-3)[Neu5Ac(a2-6)Gal(b1-4)GlcNAc(b1-2)Man(a1-6)]Man(b1-4)GlcNAc(b1-4)GlcNAc. An outline of the steps:
as §1

Test [10] deals with Neu5Ac(a2-3)Gal(b1-4)GlcNAc(b1-2)[Neu5Ac(a2-3)Gal(b1-4)GlcNAc(b1-4)]Man(a1-3)[GlcNAc(b1-4)][Neu5Ac(a2-3)Gal(b1-4)GlcNAc(b1-2)[Neu5Ac(a2-3)Gal(b1-4)GlcNAc(b1-6)]Man(a1-6)]Man(b1-4)GlcNAc(b1-4)GlcNAc. An outline of the steps: as §1
For test [11], the target named is Neu5Ac(a2-3)[GalNAc(b1-4)]Gal(b1-4)GlcNAc(b1-3)GalNAc. An outline of the steps:
as §1

For test [12], the target named is Neu5Ac(a2-6)Gal(b1-4)GlcNAc(b1-3)Gal(b1-4)GlcNAc(b1-2)Man(a1-3)[Neu5Ac(a2-6)Gal(b1-4)GlcNAc(b1-3)Gal(b1-4)GlcNAc(b1-2)Man(a1-6)]GalNAc. An outline of the steps: as §1
The target in test [13] is Neu5Ac(a2-6)Gal(b1-4)GlcNAc(b1-3)Gal(b1-4)GlcNAc(b1-3)Gal(b1-4)GlcNAc. An outline of the steps:
as §1

The target in test [14] is Neu5Ac(a2-6)Gal(b1-4)GlcNAc(b1-3)Gal(b1-4)GlcNAc(b1-3)Gal(b1-4)GlcNAc(b1-2)Man(a1-3)[Neu5Ac(a2-6)Gal(b1-4)GlcNAc(b1-3)Gal(b1-4)GlcNAc(b1-3)Gal(b1-4)GlcNAc(b1-2)Man(a1-6)]GalNAc. In a few lines:
as §1

Test [15] has as its target Neu5Ac(a2-6)Gal(b1-4)GlcNAc(b1-3)Gal(b1-4)[Fuc(a1-3)]GlcNAc(b1-3)Gal(b1-4)[Fuc(a1-3)]GlcNAc. In a few lines: as §1
Test [16] has as its target Neu5Ac(a2-6)Gal(b1-4)GlcNAc(b1-6)[Gal(b1-3)GlcNAc(b1-3)]Gal(b1-4)Glc. An outline of the steps: as §1
Test [17] has as its target Neu5Ac(a2-6)GlcNAc(b1-4)GlcNAc(b1-4)GlcNAc. An outline of the steps:
as §1

For test [18], the target named is Neu5Ac(a2-8)Neu5Ac(a2-3)Gal(b1-3)GalNAc(b1-4)[Neu5Ac(a2-8)Neu5Ac(a2-3)]Gal(b1-4)Glc. In a few lines:
as §1

Test [19] concerns the target Neu5Ac9Ac(a2-6)Gal(b1-4)GlcNAc. In a few lines: as §1

B1: Epa8 (Candida glabrata) (protein)
chain: MGSSHHHHHHSSGLVPRGSHMASSRALSDYPLGCSPLLGTKLTPGLSMELYEYPLDNHGIGPHCWDPAYLNPEYPRTGFESHKLIGTAQNVMSLNFEHRTQDCHVEFSNLPASFNFPDQITLTNFTMLLYGYFKPKESGRYRFHMEADDLLLMNLGAGNAFDCCAHEATRNNLGDYIAYDIWAGTRKDVEVFLEKEVFYPLRLFFNNRDGRAALDFSYYLNGATEPGTDIPELLFSLPDGESCPAYI
With B1, the “glycan array binding signal (z-score)” value was 0.199 with Gal6S(b1-4)Glc; -0.331 with GlcNAc(b1-3)Gal(b1-4)Glc; 3.86 in test [1]; 3 in test [2]; 2.23 in [3]; -0.661 with GlcNAc(b1-3)GalNAc. Besides, the “glycan array binding signal (z-score)” value was 0.492 in test [4]; -0.246 in test [5]; 2.33 in test [6]; 1.49 in test [7]; -0.315 in [8]; 0.195 in test [9]. Moreover, the “glycan array binding signal (z-score)” value was -0.346 in [10]; 0.105 in [11]; 2.31 in test [12]; -0.084 in test [13]; 3.31 in test [14]; -0.491 in [15]. The “glycan array binding signal (z-score)” value in [16] was -0.638; in [17], -0.271; in [18] it was 0.256; in test [19], -0.4.
